Inconclusive results are not listed. Activity calls are given as the source filed them. Unless noted, the call rests on the fitted dose curve; in most records, active means well fitted curve in the direction sought with a large enough effect in the repeat runs; inconclusive means weak or mixed curves; inactive means no such curve, though single readings can be large; an effect the other way counts as inactive or inconclusive.
Key:
[1] = qHTS assay for small molecule agonists of the p53 signaling pathway (AID 651631; calls by dose curve; further: nearly all actives have a fitted effect of over 15% in size; further: potency means the concentration at half of the fitted maximal effect)
How it was run: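 HCT-116 cells carrying a stable p53 response element–beta-lactamase reporter were plated, rested 5 h at 37 °C, then exposed to compound in DMSO for 16 h at 37 °C; reporter activity was read as FRET substrate fluorescence after 2 h at room temperature.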

[2] = qHTS assay for small molecule agonists of the p53 signaling pathway - cell viability (AID 651633; calls by dose curve; further: series mostly up to about 83 µM; nearly all actives have a fitted effect of over 30% in size)
How it was run: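 Viability counter-read: CellTiter-Glo luminescence (30 min, room temperature) in the same p53RE-bla plates. These plates had been exposed to compounds for 16 h at 37 C.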

[3] = qHTS assay for small molecules that induce genotoxicity in human embryonic kidney cells expressing luciferase-tagged ATAD5 - cell viability (AID 651634; calls by dose curve; further: nearly all actives have a fitted effect of over 25% in size)
How it was run: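 Here HEK293T cells with the ATAD5 luciferase reporter are incubated with test compounds for 15.5 hr, and cytotoxicity is then gauged by measuring protease activity in live cells using fluorescence.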

[4] = qHTS assay for small molecule disruptors of the mitochondrial membrane potential - cell viability (AID 720634; calls by dose curve;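 further: human HepG2 liver cancer cells; series mostly up to about 83 µM; nearly all actives have a fitted effect of over 20% in size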)
How it was run: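 Viability of HepG2 cells is scored from ATP content by luminescence; cells are exposed to compound for 1 hr at 37 C and 5% CO2, then dosed with m-MPI dye before the CellTiter-Glo reagent.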

[5] = qHTS assay for small molecule disruptors of the mitochondrial membrane potential (AID 720635); further: potency means the concentration at half of the fitted maximal effect
How it was run: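 Mitochondrial membrane potential tracked with Mito-MPS dye, red aggregates (ex 540/em 590 nm) against green monomers (ex 490/em 535 nm). Compound treatment 1 hr at 37C, dye 30 min in HepG2.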

[6] = qHTS assay to test for compound auto fluorescence at 590 nm (red) in HepG2 cells (AID 720674)
How it was run: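 We screened compounds on adherent HepG2 cells, incubating them for an hour at 37 C in 5% CO2 before reading emission at 590 nm under 540 nm excitation; values reflect equivalence to Rose Bengal sodium fluorescence.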

[7] = qHTS assay to test for compound auto fluorescence at 535 nm (green) in HepG2 cells (AID 720675)
[8] = qHTS assay to test for compound auto fluorescence at 460 nm (blue) in HEK293 cells (AID 720678)
How it was run: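 After cell attachment (4-5 hr, 37C), compounds were pinned onto HEK293 monolayers in 10% dialyzed FBS medium. The blue channel (405/460 nm) was read following overnight culture. Equivalency was calculated against triamterene.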

[9] = qHTS assay to test for compound auto fluorescence at 535 nm (green) in HEK293 cells (AID 720680)
[10] = qHTS assay to test for compound auto fluorescence at 460 nm (blue) in HEK293 cell free culture (AID 720681)
How it was run: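 Blue fluorescence (Ex 405/Em 460 nm, triamterene-equivalent) was read immediately after pin transfer of compound or DMSO into medium (DMEM, 10% FBS) without cells.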

[11] = qHTS assay to test for compound auto fluorescence at 535 nm (green) in HEK293 cell free culture (AID 720682)
How it was run: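 Read-out: 485/535 nm fluorescence intensity, calibrated against fluorescein. Medium only (DMEM + 10% FBS, no cells); test compound or DMSO vehicle added by pintool before plate reading.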

[12] = qHTS assay to test for compound auto fluorescence at 590 nm (red) in HEK293 cell free culture (AID 720683)
How it was run: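 Red-channel autofluorescence of compounds in culture medium (DMEM, 10% FBS), no cells, measured at 540/590 nm. Rose Bengal sodium is the reference fluorophore for equivalence.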

[13] = qHTS assay to test for compound auto fluorescence at 590 nm (red) in HepG2 cell free culture (AID 720684)
How it was run: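 No cells present: MEM + 10% FBS only. Compound pinned in, red label read (540/590 nm). Activity = fluorescence equivalent to Rose Bengal sodium.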

[14] = qHTS assay to test for compound auto fluorescence at 460 nm (blue) in HepG2 cell free culture (AID 720685)
How it was run: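 Cell-free plates of MEM plus 10% FBS received 23 nL compound or DMSO vehicle; blue-channel (405/460 nm) intensity scored against triamterene as reference fluorophore.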

[15] = qHTS assay to test for compound auto fluorescence at 535 nm (green) in HepG2 cell free culture (AID 720686)
[16] = qHTS assay to test for compound auto fluorescence at 460 nm (blue) in HepG2 cells (AID 720687)
How it was run: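 Blue-channel autofluorescence (Ex/Em 405/460 nm, triamterene-equivalent) was measured after 1 hr compound exposure at 37 C, 5% CO2. Cells were HepG2, plated overnight at 37 C in MEM plus 10% FBS.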

[17] = molecular target: Glucocorticoid receptor (Homo sapiens) (UniProt P04150); experiment: qHTS assay to identify small molecule agonists of the glucocorticoid receptor (GR) signaling pathway (AID 720691; active means well fitted activation curve with a large enough effect in the signal ratio in the repeat runs, not every such curve was filed as active; the % refers to the signal ratio)
How it was run: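 Compounds in DMSO, alongside positive controls, were added to GR-bla HeLa reporter cells and incubated 18 h at 37 C; GRE-driven beta-lactamase was detected by fluorescence after 2 h with FRET substrate at room temperature.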

[18] = molecular target: Glucocorticoid receptor (Homo sapiens) (UniProt P04150); experiment: qHTS assay to identify small molecule antagonists of the glucocorticoid receptor (GR) signaling pathway (AID 720692; active means well fitted inhibition curve with a large enough effect in the signal ratio in the repeat runs, not every such curve was filed as active; the % refers to the signal ratio)
How it was run: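 In a 1536-well cell format, compounds were added 4 h after seeding GR-bla HeLa cells, together with dexamethasone at 5 nM final; reporter activity was measured by FRET-substrate fluorescence following 18 h at 37 C.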

[19] = qHTS assay for small molecules that induce genotoxicity in human embryonic kidney cells expressing luciferase-tagged ATAD5 (AID 651632); further: nearly all actives have a fitted effect of over 15% in size
How it was run: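 DMSO vehicle served as the control. HEK293T reporter cells, 16 hr at 37C, then 30 min Amplite at room temperature; ATAD5 induction is measured as luciferase activity.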

[20] = qHTS assay to test for compound auto fluorescence at 590 nm (red) in HEK293 cells (AID 720679)
How it was run: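 Plates of HEK293 cells (10% dialyzed FBS) are treated with 23 nL compound or DMSO vehicle after a 4-5 hr attachment period, incubated overnight at 37C, and read for red fluorescence at 540/590nm.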

Measured: Potency

Sequence of Glucocorticoid receptor (Homo sapiens) (P04150 whole entry, looked up): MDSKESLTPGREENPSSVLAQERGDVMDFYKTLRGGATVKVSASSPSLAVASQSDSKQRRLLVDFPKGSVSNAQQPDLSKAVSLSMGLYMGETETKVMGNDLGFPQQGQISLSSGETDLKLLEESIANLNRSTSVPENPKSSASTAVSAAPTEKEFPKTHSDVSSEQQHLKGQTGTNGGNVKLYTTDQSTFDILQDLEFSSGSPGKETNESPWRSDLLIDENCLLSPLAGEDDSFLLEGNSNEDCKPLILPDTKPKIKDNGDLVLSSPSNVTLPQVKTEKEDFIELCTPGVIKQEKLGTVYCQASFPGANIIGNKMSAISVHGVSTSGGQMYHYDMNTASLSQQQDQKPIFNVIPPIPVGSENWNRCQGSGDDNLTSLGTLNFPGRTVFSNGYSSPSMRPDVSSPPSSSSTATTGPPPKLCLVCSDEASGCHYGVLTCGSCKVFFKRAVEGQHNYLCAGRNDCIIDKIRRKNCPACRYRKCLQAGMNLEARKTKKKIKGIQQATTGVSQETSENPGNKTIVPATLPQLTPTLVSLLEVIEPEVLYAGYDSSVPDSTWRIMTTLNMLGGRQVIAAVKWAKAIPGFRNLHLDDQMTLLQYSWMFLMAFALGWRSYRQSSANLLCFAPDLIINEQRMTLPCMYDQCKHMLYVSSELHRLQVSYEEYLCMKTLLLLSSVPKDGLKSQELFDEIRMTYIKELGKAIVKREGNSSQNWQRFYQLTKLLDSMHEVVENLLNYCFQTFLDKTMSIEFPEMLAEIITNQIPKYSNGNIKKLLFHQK

Brc1ccc(Oc2ccccc2)cc1
not listed: [19] | [20]
inactive: all other assays above

Clc1ccc(C2(Cn3cncn3)CC(Br)CO2)c(Cl)c1 (stereo not given)
not listed: [2] | [4] | [5] | [13] | [18]
inactive: all other assays above

C=CC(=O)OCC(C)C
not listed: [2] | [4] | [5] | [17] | [18]
inactive: all other assays above

CC(=O)C(C)(C)C
not listed: [5] | [19] | [20]
inactive: all other assays above

C=CC(=O)NCNC(=O)C=C
not listed: [4] | [5] | [7] | [18] | [19] | [20]
inactive: all other assays above

Cc1ccc(-c2c(Cl)nc(C#N)n2S(=O)(=O)N(C)C)cc1
active: [1] 15.3 µM | [5] 1.09 µM
not listed: [2] | [4] | [17] | [18]
inactive: all other assays above

CC1(C)[C@H](C=C(Cl)Cl)[C@@H]1C(=O)O[C@@H](C#N)c1cccc(Oc2ccccc2)c1
not listed: [2] | [4] | [5] | [7] | [13] | [18]
inactive: all other assays above

NCCCNCCCN
not listed: [2] | [5] | [17] | [18] | [19]
inactive: all other assays above

C=CC(=O)OC
not listed: [5] | [13] | [17] | [18] | [19] | [20]
inactive: all other assays above

O=NN1CCNCC1
not listed: [18] | [19]
inactive: all other assays above

[O-][Cl+]O
not listed: [6] | [7] | [17] | [19] | [20]
inactive: all other assays above

CNC(C)Cc1ccccc1OC (stereo not given)
not listed: [2] | [17] | [19] | [20]
inactive: all other assays above

CCCCCC[N+](=O)[O-]
not listed: [2] | [3] | [5] | [6] | [19]
inactive: all other assays above

O=S(=O)(Cl)c1ccccc1
not listed: [1] | [17] | [18]
inactive: all other assays above

CN1C(=O)NC(=O)C(C)(C2=CCCCC2)C1=O (stereo not given)
not listed: [6] | [7] | [13] | [19]
inactive: all other assays above

c1ccoc1
not listed: [19] | [20]
inactive: all other assays above

CC/C(=N\OC/C=C/Cl)C1=C(O)CC(C2CCOCC2)CC1=O (stereo not given)
not listed: [7] | [15] | [19]
inactive: all other assays above

— PubChem BioAssay (Tox21)
